Assay outcomes (PubChem)
Compounds with a hit are over-represented: about 1.3% of the library has one in this group of screens.
Vaccinia mCherry – qHTS for Stage-Specific Inhibitors of Vaccinia Orthopoxvirus: mCherry Reporter Primary qHTS; Vaccinia virus mCherry reporter infection, fluorescence; Potency, µM (top dose mostly 36.5 µM), most hits filed as inhibitors; hit rate 0.63% among 310,000; calls by dose curve; tested in A549 cells; further: nearly all actives have a fitted effect of over 35% in size
Vaccinia Venus – qHTS for Stage-Specific Inhibitors of Vaccinia Orthopoxvirus: Venus Reporter Primary qHTS. Vaccinia virus Venus reporter expression, fluorescence. Potency, µM (titrated, usually from 36.5 µM), usual class: inhibitors. hit rate 0.46% among 330,000; calls by dose curve; tested in A549 cells; further: nearly all actives have a fitted effect of over 30% in size
AmpC detergent – qHTS Inhibitors of AmpC Beta-Lactamase (assay with detergent) | P00811 | hit rate 0.041% among 370,000 | AID 485294, 2010 | AmpC hydrolysis of nitrocefin, absorbance 480 nm, 0.01% Triton | Potency, µM (titrated, usually from 114 µM), hits mostly inhibitors; further: nearly all actives have a fitted effect of over 25% in size
Target sequence (P00811 whole entry, looked up): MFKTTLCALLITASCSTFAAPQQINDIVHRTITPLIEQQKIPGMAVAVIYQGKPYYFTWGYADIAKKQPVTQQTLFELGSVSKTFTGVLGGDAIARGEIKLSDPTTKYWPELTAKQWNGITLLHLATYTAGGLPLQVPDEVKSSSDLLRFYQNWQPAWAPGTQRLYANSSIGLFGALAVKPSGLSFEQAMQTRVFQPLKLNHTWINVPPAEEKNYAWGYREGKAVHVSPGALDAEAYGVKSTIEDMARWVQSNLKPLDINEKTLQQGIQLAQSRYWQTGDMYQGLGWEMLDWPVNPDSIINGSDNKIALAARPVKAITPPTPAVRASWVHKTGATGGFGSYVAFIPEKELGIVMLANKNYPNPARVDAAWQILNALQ
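20 mM phosphate pH 7.0 + 0.01% (detergent screen) or 0.0001% Triton X-100; 5.3 nM AmpC reagent; cpd preinc 15 min RT; nitrocefin (800 uM stock) to start; A480 q20 s × 4 min; Activity was normalised to no-enzyme and no-compound control wells.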
AMA1-RON2 inh – qHTS for Inhibitors of AMA1-RON; Towards Development of Antimalarial Drug Lead: Primary Screen | hit rate 0.2% among 360,000 | Plasmodium falciparum AMA1 (3D7) - RON2 peptide interaction | AID 720542, 2013 | Potency, µM (series often up to 58.2 µM), hits mostly inhibitors | AlphaScreen AMA1-biotinylated RON2 peptide binding; further: nearly all actives have a fitted effect of over 45% in size
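AMA1 (3D7) with his tag at 25 nM final met compounds first, then biotinylated RON2 peptide at 25 nM; detection used donor plus acceptor beads, 10 µg/mL apiece, read by AlphaScreen after 30 min at room temperature.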
AmpC inh no detg – qHTS Inhibitors of AmpC Beta-Lactamase (assay without detergent) | P00811 | AmpC nitrocefin hydrolysis, absorbance 480 nm, 0.0001% Triton | Potency, µM (titrated, usually from 57.1 µM), most hits filed as inhibitors | hit rate 0.52% among 330,000 | AID 485341, 2010; further: nearly all actives have a fitted effect of over 20% in size
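20 mM phosphate pH 7.0 + 0.01% (detergent screen) or 0.0001% Triton X-100; 5.3 nM AmpC reagent; cpd preinc 15 min RT; nitrocefin (800 uM stock) to start; A480 q20 s × 4 min; Activity was normalised to no-enzyme and no-compound control wells.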
SARS PLpro yeast – qHTS of Yeast-based Assay for SARS-CoV PLP | S. cerevisiae expressing SARS-CoV PLpro, growth rescue | Potency, µM (titrated, usually from 32.9 µM), most hits filed as activators | hit rate 0.19% among 330,000 | AID 485353, 2010; calls by dose curve; further: nearly all actives have a fitted effect of over 55% in size
Hits are given with their value; – = inactive; ? = inconclusive; · = no result shown; [ ] = dose if it differs, or a comment. Unless noted, the call rests on the fitted dose curve; in most records, active means well fitted curve in the direction sought with a large enough effect; inconclusive means small, poorly fitted or top-dose-only effect, or another doubt; inactive means no such curve, though single readings can be large; an effect the other way counts as inactive or inconclusive.

SMILES | Vaccinia mCherry | Vaccinia Venus | AmpC detergent | AMA1-RON2 inh | AmpC inh no detg | SARS PLpro yeast
O=C(NCc1cc(C(F)(F)F)ccc1Cl)c1cccc2c1C(=O)c1ccc(-c3ccc(OC(F)(F)F)cc3)cc1S2(=O)=O | · | · | · | · | – | –
CC[n+]1c(/C=C/C=C/c2ccc(N(C)C)cc2)sc2ccccc21 | ? | ? | – | 18µM | – | –
CCc1ccc(S(=O)(=O)/N=C2/C=C(Sc3ncn[nH]3)C(=O)c3ccccc32)cc1 | ? | 10µM | – | – | 20µM | –
O=C(N/N=C\c1c(O)ccc2ccccc12)c1ccc(O)cc1 | · | · | – | – | – | 13µM
O=C(CN1Cc2ccccc2OC(c2ccccc2F)C1)NC(c1ccccn1)C(F)(F)F (stereo not given) | – | – | · | · | · | ·
COc1ccc(C(=O)NCc2nnc(SC)n2-c2ccccc2C)c(OC)c1OC | – | – | · | · | · | ·
COc1ccc(/C=N\NC(=O)c2cc(O)c(O)c(O)c2)cc1COc1ccc(C(=O)OCC(C)C)cc1 | – | – | – | – | 10µM | –
Cc1ccc(-n2c(=O)[nH]cc(C(=O)N3CCc4ccccc43)c2=O)cc1C | – | – | ? | – | 10µM | –
O=C(CNC(=O)C1CCCCC1)OC(C(=O)c1ccccc1)c1ccccc1 (stereo not given) | · | · | – | · | – | –
O=C(C[N+]12CN3CN(CN(C3)C1)C2)c1ccc(O)c(O)c1 | – | – | · | · | · | ·
COc1cc(CNc2ccc3[nH]c(=O)[nH]c3c2)cc(Br)c1OCc1ccccc1F | 6.3µM | ? | – | – | – | ?
Oc1cccc(-c2nc3c4c(ncn3n2)-c2ccccc2CC42CCCC2)c1 | 13µM | 18µM | – | – | – | –
CCOC(=O)N1CCN(c2c(N3CCN(C(=O)OCC)CC3)c(=O)c2=O)CC1 | · | · | – | – | – | –
Cc1nn(C)cc1CN1CCOc2ccc(CN3CCC(Oc4cccnc4)CC3)cc2C1 | – | – | · | · | · | ·
CCOc1ccc(/C=C/C(=O)C(C(N)=O)=C2SCCS2)cc1 | 4.47µM | – | – | – | – | –
COc1ccc(/C=N\NC(=O)c2ccccc2OC)cc1COc1ccccc1C | – | – | ? | – | – | –
CC1C/C(=C\c2cccnc2)C(=O)/C(=C/c2cccnc2)C1 (stereo not given) | ? | 8.91µM | – | – | – | –
C/C(=N\NC(=O)c1nnn(-c2nonc2N)c1CN(C)c1ccccc1)c1ccc(O)cc1 | · | · | – | – | 25µM | –
CC(C)CN(C(=O)c1ccc([N+](=O)[O-])s1)c1c(N)n(Cc2ccccc2)c(=O)[nH]c1=O | 20µM | ? | – | – | – | –
COc1ccc2c(c1)OC(C)CN(CCNC(=O)C1CCOC1)C2 (stereo not given) | – | – | · | · | · | ·
C[C@]12CC[C@@H]3c4ccc(O)cc4CC[C@H]3[C@@H]1CCC2=O | – | – | – | – | – | –
CCOC(=O)Cc1csc(NC(=O)Nc2cccc(Cl)c2)n1 | – | – | – | ? | 20µM | –
CCN(CC)c1ccc(NC(=S)Nc2ccc(F)cc2)cc1 | – | – | – | 31.6µM | – | –
COc1cc2c(NC3CCN(C)CC3)nc(N3CCCN(C)CC3)nc2cc1OCCCN1CCOCC1 | ? | 8.9µM | · | · | · | ·
O=C(NCCN1CCCCC1)c1cc(OCC(F)(F)F)ccc1OCC(F)(F)F | ? | – | – | – | – | –
SMILES | Vaccinia mCherry | Vaccinia Venus | AmpC detergent | AMA1-RON2 inh | AmpC inh no detg | SARS PLpro yeast
CCOc1ccccc1NC(=O)CSC1=C(C#N)C(c2ccco2)C(C(=O)Nc2nc3ccccc3s2)=C(C)N1 (stereo not given) | – | – | – | – | 5.01µM | –
CCOc1ccc(S(=O)(=O)Nc2ccc(C(=O)NNC(=O)c3ccncc3)cc2)cc1 | – | – | – | – | – | –
O=C(Cn1cnc([N+](=O)[O-])n1)N/N=C/c1ccc(O)cc1O | – | – | – | – | – | –
C[C@]12c3[nH]c4ccc(Cl)cc4c3CCN1C(=O)[C@@H](CC(=O)NCc1cccc(C(F)(F)F)c1)C[C@@H]2C(=O)N1CCOCC1 | – | ? | · | – | – | –
COc1cccc(/C=N/Nc2ncnc3c2ncn3Cc2ccccc2)c1O | 3.2µM | ? | – | – | – | ?
COCc1ccc(C(=O)N2CCOc3ccc(CN4CCN(c5ccc(F)cc5)CC4)cc3C2)o1 | – | – | · | · | · | ·
c1ccc([C@@H]2CO2)cc1 | – | – | · | – | · | ·
O=C(NCC1Cc2cccc(-c3cccnc3)c2O1)c1ccc2cc[nH]c2c1 (stereo not given) | – | – | · | · | · | ·
COc1ccc2nc(Nc3nc(CSc4nc5ccccc5[nH]4)cc(=O)[nH]3)nc(C)c2c1 | ? | ? | – | – | – | –
CCC(c1ccc(O)c(O)c1)C(CC)c1ccc(O)c(O)c1 (stereo not given) | 3.2µM | – | · | 25µM | · | ·
COc1cc(/C=N/NC(N)=S)cc(Br)c1OCc1ccccc1F | ? | 2.5µM | – | – | – | –
COc1cc(-c2cc(C)c3cccc(OC)c3n2)cc2c1OCCN(C(=O)CC1NC(=O)c3ccccc31)C2 (stereo not given) | – | – | · | · | · | ·
COCCS(=O)(=O)N(Cc1ccc(Br)cc1)[C@@H](C)C(=O)OC | ? | 7.1µM | · | – | – | –
O=C1/C(=C/c2ccco2)SC(=S)N1c1cccnc1 | ? | – | – | ? | – | –
CCCc1nc(SCC(=O)Nc2ccccc2)c2c(=O)n(C)c(=O)n(C)c2n1 | – | – | – | – | – | –
O=C(COC(=O)c1ccc(NS(=O)(=O)c2cccs2)cc1)Nc1nc2c(F)c(F)c(F)cc2s1 | – | – | – | – | 20µM | –
COCCN1CCN(C(=O)c2cnn(-c3nccc(-c4ccccc4F)n3)c2-c2ccco2)CC1 | – | – | · | · | · | ·
COc1cccc(/C=N/Nc2cc(Cl)nc(C)n2)c1O | · | · | – | – | – | –
CCOc1cc(CNCCc2c[nH]c3ccccc23)cc(Cl)c1OCC | ? | 11.2µM | – | ? | – | –
NC(=S)N/N=C/c1cccc(Br)c1 | ? | 0.89µM | – | – | – | ?
CCOc1cc(/C=N/NC(=O)c2ccc(CN3CCOCC3)cc2)ccc1OC | – | – | – | – | – | –
O=C(N/N=C/c1ccc(-c2ccc(S(=O)(=O)Nc3ncccn3)cc2)o1)c1cc2ccccc2cc1O | –[1.46 µM] | – | – | – | 20µM | –
O=C(NC1CCCC1)c1cn(C2CCN(Cc3cccc4cccnc34)CC2)nn1 | – | – | · | · | · | ·
